Assay outcomes deposited in PubChem BioAssay by several laboratories.
CSC inhib = blocks cancer stem cells; AID 2717; inhibition, % at 7.5 µM; cancer stem cell-like cells viability, luminescence; 300,000 tested, 1.1% active; in the data active = inhibition above about 75%; tested in HMLE shEcad cells
Gli-Sufu block = antagonists of Gli-Sufu signaling. Sufu-KO-LIGHT fibroblasts, Gli luciferase reporter luminescence. inhibition, % at 5 µM. AID 588413. 340,000 tested, 0.74% active;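 active = inhibition above about 55%, limit read from the data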;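 also: 0% = DMSO-treated cells and 100% = wells with medium but no cells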
Shn3 inh set2 = reduces Shn3 3'UTR luciferase signal in osteoblasts; Clone20 osteoblast Shn3 3'UTR firefly luciferase, 24 h; inhibition, % at 12.5 µM; 360,000 tested, 0.52% active; AID 588674;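 active = mean inhibition of at least 75% with every replicate also reaching 75%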;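 also: 0% = median of neutral control wells and 100% = pilot-screen positive control compound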
PAX8 reporter = lowers PAX8-driven luciferase in RMG-I cells | RMG-I TPO-luciferase reporter, SteadyGlo, 24 h | inhibition, % at 12.6 µM | 360,000 tested, 1.2% active | AID 652154;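 active = mean replicate inhibition at least 60% with every replicate also reaching 60%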;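 also: luciferase light reporting Pax8 driven TPO promoter activity; plate controls were median of neutral control wells for no effect and mitoxantrone controls for full effect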
Mdm2 MdmX PPI = disrupts the human Mdm2-MdmX interaction; O15151+Q00987; 330,000 tested, 3% active; SaOS-2 split-luciferase Mdm2/MdmX complementation, luminescence; inhibition, % at 8 µM;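 active = inhibition of at least 50% at 8 µM in the primary screen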
Target sequence (O15151 whole entry, looked up): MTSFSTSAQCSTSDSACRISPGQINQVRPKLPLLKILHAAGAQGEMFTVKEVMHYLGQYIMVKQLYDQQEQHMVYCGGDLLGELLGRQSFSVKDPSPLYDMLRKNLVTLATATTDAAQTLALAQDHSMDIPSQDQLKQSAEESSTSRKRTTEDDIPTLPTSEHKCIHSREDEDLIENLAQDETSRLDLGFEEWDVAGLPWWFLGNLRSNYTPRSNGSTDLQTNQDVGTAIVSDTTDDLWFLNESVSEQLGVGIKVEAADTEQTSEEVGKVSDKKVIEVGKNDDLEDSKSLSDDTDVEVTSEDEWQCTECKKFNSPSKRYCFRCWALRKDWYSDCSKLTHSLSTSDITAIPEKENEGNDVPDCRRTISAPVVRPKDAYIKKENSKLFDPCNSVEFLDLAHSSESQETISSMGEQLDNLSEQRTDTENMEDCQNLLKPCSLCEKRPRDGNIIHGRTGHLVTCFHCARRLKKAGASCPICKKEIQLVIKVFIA
Target sequence (Q00987 whole entry, looked up): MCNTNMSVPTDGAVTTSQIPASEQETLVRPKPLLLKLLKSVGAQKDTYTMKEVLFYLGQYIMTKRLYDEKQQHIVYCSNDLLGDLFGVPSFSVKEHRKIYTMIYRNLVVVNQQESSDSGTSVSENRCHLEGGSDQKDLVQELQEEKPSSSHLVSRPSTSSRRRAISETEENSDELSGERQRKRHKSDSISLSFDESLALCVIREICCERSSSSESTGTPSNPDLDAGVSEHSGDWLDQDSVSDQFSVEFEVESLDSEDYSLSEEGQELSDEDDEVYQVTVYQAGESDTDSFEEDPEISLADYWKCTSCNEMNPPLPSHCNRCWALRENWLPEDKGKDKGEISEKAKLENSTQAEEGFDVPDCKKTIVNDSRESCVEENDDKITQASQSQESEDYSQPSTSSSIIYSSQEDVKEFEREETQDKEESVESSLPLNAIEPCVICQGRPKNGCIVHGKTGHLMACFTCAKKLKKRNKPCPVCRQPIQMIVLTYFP
Beta cell apopt = blocks beta cell apoptosis; INS-1E cytokine-induced death, ATP luminescence, 48 h; percent of positive-control rescue, neutral wells zero; protection from apoptosis, % (no concentration beside the values); 300,000 tested, 0.8% active; AID 435005;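 active = Every replicate reaches about 75%, or at least half do and their mean reaches it too, limit read from the data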;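 also: 0% = cytokine-treated negative control wells and 100% = positive control rescue; higher means more ATP so stronger rescue from cytokine killing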
Mdm2 MdmX conf = confirmation of human Mdm2/MdmX interaction inhibitors; Mdm2-MdmX binding, luminescent assay; AID 489028; inhibition, % at 8 µM; shares compounds with Mdm2 MdmX PPI; 10,000 tested, 55% active; in the data active = inhibition above about 40%
Full FLuc ctr = inhibits full-length luciferase, flagging false Mdm2/MdmX hits; 6,200 tested, 77% active; SaOS-2 full-length luciferase counterscreen, luminescence; inhibition, % at 8 µM; shares compounds with Mdm2 MdmX PPI;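 active = mean inhibition at 8 µM reaching about 37%, which flags the compound as non-specific, limit read from the data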;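 also: p53-null SaOS-2 cells with luciferase driven by a doxycycline-inducible promoter; compound on cells about two nights before reading with doxycycline added after day one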
* = called active by the depositor; ? = inconclusive; / = no result shown. Shown are actives, neighbours in structure and some others; about 4% of the full set was active somewhere.

SMILES	CSC inhib	Gli-Sufu block	Shn3 inh set2	PAX8 reporter	Mdm2 MdmX PPI	Beta cell apopt	Mdm2 MdmX conf	Full FLuc ctr
Cc1ccc(/C=N/NC(=O)c2cc(-c3ccc(C)o3)[nH]n2)cc1	0	28	20	23	50*	/	54*	50*
Cc1nn2c(SCC(=O)c3cccs3)cc(C(C)(C)C)nc2c1-c1ccccc1	37	-7	15	13	7	11	/	/
CC(C)(C)c1ccc(Oc2ccc(NC(=O)c3ccco3)cn2)cc1	99*	16	76	44	56*	75*	39	69*
O=C1/C(=C/c2ccccc2)SC(=S)N1CC(=O)N1CCCCC1c1cccnc1 (stereo not drawn)	10	6	16	90*	85*	-30	32	21
CCC(C)Nc1nc(N)c([N+](=O)[O-])c(Nc2ccccc2OC)n1 (stereo not drawn)	27	9	0	-2	59*	-4	24	/
CCN(CC)CCn1nc2c3c(cccc3c1=O)-c1ccccc1-2	105*	47	48	?	83*	113*	83*	20
CCCCN(c1ccc(C(=O)OC)cc1)S(=O)(=O)c1ccccc1	-6	4	6	4	62*	1	2	/
O=C(C[C@H]1C[C@@H]2c3cc(NC(=O)Nc4ccccc4F)ccc3O[C@@H]2[C@@H](CO)O1)NC1CCCCC1	/	/	/	9	/	/	/	/
COc1ccc(CN(C)C[C@@H]2Oc3ccc(NC(=O)Nc4ccc(C(F)(F)F)cc4)cc3CC(=O)N([C@@H](C)CO)C[C@@H]2C)cc1	/	/	/	-3	/	/	/	/
c1ccc2c(NCCCN3CCOCC3)c3ccccc3nc2c1	51	/	/	22	85*	104*	79*	6
CC(=O)OCCN1C(=O)c2cccc3cc([N+](=O)[O-])cc(c23)C1=O	17	/	/	/	17	10	/	/
COc1ccc(CC(=O)Nc2ccccc2NC(=O)Cc2ccc(OC)cc2)cc1	-2	-2	-14	4	14	-1	/	/
COc1ccc(-c2cc3c(=O)n(CC(=O)NCc4ccc(F)cc4)ncn3n2)cc1	17	-78	5	-15	86*	32	21	/
COc1ccc(CCNC(=O)c2ccc3c(c2)N(Cc2ccccc2)CCS3)cc1OC	23	10	10	6	60*	-4	16	/
O=C1/C(=C/c2ccc3c(c2)OCO3)SC(=S)N1CCC(=O)N(CCO)c1ccccc1	/	/	-59	15	/	/	/	/
Cc1nc(NC(=O)c2ccc(-c3cc4ccccc4oc3=O)cc2)ccc1Br	12	-10	-9	7	76*	11	29	77*
CN(C)CCCNC(=O)C[C@@H]1CC[C@@H]2[C@H](COc3ccc(NC(=O)c4ccccc4F)cc3C(=O)N2C)O1	/	/	/	-7	/	/	/	/
COc1ccc(NC2=NC(=S)N(c3ccccc3C)C23CCCCC3)cc1	-20	11	-16	1	10	3	/	/
Cc1ccccc1Cn1c(=O)n(-c2ccccc2)c(=O)c2ccc(C(=O)NCc3ccco3)cc21	-1	/	18	-15	68*	2	22	/
Cc1cc(C)c2nc(SCC(=O)Nc3cc(C)on3)c(C#N)cc2c1	-9	19	-2	9	58*	6	8	/
Oc1ccccc1-c1nc(NCCN2CCOCC2)c2ccccc2n1	25	5	17	/	45	9	/	/
O=C(Cc1ccccc1)N1CC[C@@H]2[C@@H](CO)Nc3ccc(-c4ccccc4)cc3[C@@H]21	/	/	/	5	/	/	/	/
Cc1cccc(NC(=O)CSc2nc3c([nH]c4ccccc43)c(=O)n2C)c1	32	18	25	19	65*	20	1	/
Cc1ccc(S(=O)(=O)NCC[C@@H]2CC[C@@H](NC(=O)c3cnccn3)[C@@H](CO)O2)cc1	/	/	/	-20	/	/	/	/
CCn1c(C)nc2cc(C(=O)NNC(=O)c3ccc(C)cc3)ccc21	/	-10	-76	-101	28	1	/	/
SMILES	CSC inhib	Gli-Sufu block	Shn3 inh set2	PAX8 reporter	Mdm2 MdmX PPI	Beta cell apopt	Mdm2 MdmX conf	Full FLuc ctr
COc1ccc(-c2cc3c(=O)n(CC(=O)NCCCN4CCC(Cc5ccccc5)CC4)ncn3n2)cc1	51	37	70	8	87*	43	37	68*
COc1cccc(-c2sc3ccccc3c2-c2ccc(OCCN(C)C)cc2)c1	104*	12	13	?	100*	20	25	/
O=C(COC(=O)c1n[nH]c2ccccc12)NC(=O)NC1CCCC1	25	-1	6	/	-3	-4	/	/
Cc1c(Cl)cccc1NC(=O)CCC(=O)N/N=C/c1ccc[nH]1	38	18	-3	-8	55*	-4	41*	42*
COc1ccc(CNC(C)C23CC4CC(CC(C4)C2)C3)c(OC)c1OC (stereo not drawn)	4	-8	18	7	18	2	/	/
CNC[C@H]1Oc2ccc(NC(=O)NC3CCCCC3)cc2CC(=O)N([C@@H](C)CO)C[C@@H]1C	/	/	/	-6	/	/	/	/
COc1cccc(NC(=O)CSc2nc3c([nH]c4ccccc43)c(=O)n2C)c1	-11	11	15	27	55*	28	10	/
CNC(=O)CN(c1cc(OCCOC)c(Cl)cc1Cl)S(=O)(=O)c1ccc(OC)cc1	6	4	0	-7	57*	-1	48*	79*
O=C(OCc1ccc(Br)cc1)c1cnc(Cl)c(Cl)c1	/	47	25	13	69*	4	48*	96*
C[C@@H]1CCCCO[C@@H](CN(C)S(C)(=O)=O)[C@H](C)CN([C@@H](C)CO)C(=O)c2cc(NC(=O)c3ccccc3)ccc2O1	/	/	/	10	/	/	/	/
COc1cc(CN2[C@@H]3CNC[C@H]2C3c2ccc(/C=C/c3ccccc3)cc2)cc(OC)c1 (stereo partly drawn)	/	/	/	-11	/	/	/	/
COC(=O)C(CC#Cc1ccc2c(c1)[C@]1(C(=O)N2)[C@H](c2ccccc2OCCO)N2[C@H](c3ccccc3)[C@H](c3ccccc3)OC(=O)[C@H]2[C@@H]1C(=O)NC[C@H](O)c1ccccc1)C(=O)OC	/	/	/	8	/	/	/	/
Cc1[nH]c2ccccc2c1C(C[N+](=O)[O-])c1ccco1 (stereo not drawn)	-15	-1	8	-15	6	-9	/	/
COc1ccccc1C1CC(=O)Nc2cc3c(cc21)OCCO3 (stereo not drawn)	72	52	58	/	55*	32	59*	64*
COCCOC(=O)N1C(=O)[C@@]2(c3ccccc31)[C@H](C(=O)N1CCc3cc(OC)c(OC)cc3C1)[C@H]1C(=O)O[C@H](c3ccccc3)[C@H](c3ccccc3)N1[C@@H]2c1ccc(O)cc1	/	/	/	0	/	/	/	/
CC1(C)CC[C@@]23CC[C@]4(C)[C@@](OC2=O)(C3C1)[C@H]1O[C@H]1C1[C@@]2(C)CC[C@H](O)C(C)(C)C2CC[C@]14C (stereo partly drawn)	-15	-1	/	/	75*	3	-5	/
COc1ccccc1NS(=O)(=O)c1cccc(NC(=O)Nc2ccc(Cl)cc2)c1	/	-13	13	0	94*	47	43*	69*
